# Measurements published in PubChem BioAssay (NCI).
# The panel holds about 83,000 compounds, 20% with a hit somewhere; the sample as a whole holds those more often.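 Treatment: one concentration, 48 hours, 96-well format. Scoring: percent growth, with anything below 10 considered active.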 The source made the active and inactive calls.
# Tested on: MDA-MB-468 breast
# Test: NCI-60 one-dose screen, 48 h (100 = growth as untreated, 0 = no growth, -100 = all killed)
# Settings: 10 µM unless noted
row,Structure (SMILES),growth
1,COc1ccc(C(=O)/C=C/c2cc(-c3ccc4c(c3)OCO4)n[nH]2)cc1OC,28.2% (inactive)
2,CCOC(=O)c1cnc2sc(-c3ccc(OC)cc3)nc2c1Cl,90.4% (inactive)
3,N#Cc1c(-c2ccccc2)nc2c(c(-c3ccccc3)nn2-c2ccccc2)c1-c1ccc(N2CCCCC2)cc1,93.7% (inactive)
4,CCCc1cc(=O)oc2c3c(c4c(c12)OC(C)(C)CC4)OC(C)[C@H](C)[C@@H]3O (stereo not given in full),108% (inactive)
5,COc1cc2c(cc1-c1c(C)noc1C)ncc1nc(C3CCOCC3)n(C3CCC(OC(F)F)CC3)c12 (stereo not given),40.9% (inactive)
6,CCCCCn1ncc(-c2c(O)c(O)cc3c(O)c(-c4c(C)cc5c(-c6cnn(CCCCC)n6)c(O)c(O)cc5c4O)c(C)cc23)n1,-2.7% (active)
7,Cc1ccc(-c2nn(C)c(=O)c3noc(-c4ccc(C)cc4)c23)cc1,19.8% (inactive)
8,CCN1Cc2c(/C=C/c3ccccc3)nc3ccc(OC)cc3c2N(c2cccc(Cl)c2)C1,48.3% (inactive)
9,CC(=O)C1=C(C)NC(NN)=NC1c1cccc(Cl)c1 (stereo not given),105% (inactive)
10,O=C1C=CC(=O)N1c1ccccc1,106% (inactive)
11,COc1ccc(C/C(C)=C(/c2ccc(OCCN(C)C)cc2)c2ccc(OC(=O)NCc3ccccc3)cc2)cc1,67.6% (inactive)
12,CC(=O)OCCC/C(=C/c1cc2ccccc2c2ccccc12)[N+](=O)[O-],-69% (active)
13,COc1ccc(C(=O)/C=C/c2cc3c(c(OC)c2)OCC(=O)N3)cc1,42.3% (inactive)
14,O=C1NC(=O)C(Cc2ccccc2)(Cc2ccccc2)N1,104% (inactive)
15,Cc1cc(N2CCOCC2)nc(N(CCCNc2ccnc3cc(Cl)ccc23)Cc2ccco2)n1,21.7% (inactive)
16,CCCCOc1nc2ccc(C)cc2cc1/C=C/C(=O)/C=C/c1ccc2c(c1)OCO2,95.9% (inactive)
17,O=C1/C(=C/c2ccc([N+](=O)[O-])s2)Oc2ccc(Br)cc21,-40.2% (active)
18,COc1ccc(-c2ccc(NC(=O)Nc3ccc(Cl)c(C(F)(F)F)c3)c(C)n2)cc1,38.5% (inactive)
19,CN1CCN(c2nc(-c3cnc4ccccc4n3)cc3ccccc23)CC1,9.21% (active)
20,Clc1ncnc2scc(C3COc4ccccc4O3)c12 (stereo not given),-3.8% (active)

row,Structure (SMILES),growth
1,CCCCCC[C@@H](O)C/C=C\CCCCCCCC(=O)OCCOC,104% (inactive)
2,O=c1cc(-c2ccc3c(c2)OCCO3)oc2cc(Cl)ccc12,66.4% (inactive)
3,COc1cc(OC)c2c(c1)c1nc3cc(C)c(C)cc3nc1n2CCN(C)C,117% (inactive)
4,N#CC(Cc1cccc2ccccc12)c1cc2ccccc2[nH]1 (stereo not given),93.2% (inactive)
5,C#C[C@@]1(O)[C@@H](CO)O[C@@H](n2cc(Cl)c3c(N)ccnc32)[C@@H]1O,72.3% (inactive)
6,CSc1nc2sc3cc(Cl)ccc3n2c(=N)c1C#N,-45% (active)
7,COc1cc2c(-c3nc4cc(Cl)c(F)cc4s3)cc(=O)oc2c(C)c1OC,-58.7% (active)
8,CC(=O)Cc1ccccn1,120% (inactive)
9,CC[C@@H](c1ccc(O)c(O)c1)[C@@H](CC)c1ccc(O)c(O)c1,53.1% (inactive)
10,Cc1cc(N2CCOCC2)nc(N2CCOCC2)n1,94.6% (inactive)
11,COCCOCCOCc1n(Cc2ccc3ccccc3c2)c2ccccc2[n+]1Cc1ccc2ccccc2c1,-20.6% (active)
12,CC(C)(C)NC(=O)C(OC(=O)c1cccc(Cl)c1)c1ccc(Cl)cc1 (stereo not given),87.9% (inactive)
13,CC(=O)O.[In],101% (inactive)
14,COc1ccc(-c2csc3c2-n2cccc2C3=O)cc1O,-5.84% (active)
15,CCOC(=O)c1c(Nc2ccccc2)nn2c(-c3ccco3)c(C#N)cnc12,89.4% (inactive)
16,N/C(=N\c1nc2ccccc2s1)NC(=O)Nc1cccc(Cl)c1,35.5% (inactive)
17,O=C(O)C(SC(C(=O)O)c1ccccc1)c1ccccc1 (stereo not given),106% (inactive)
18,CCOC(=O)c1c(C)[nH]c(C)c1C=O,99.1% (inactive)
19,CCOC(=O)c1[nH]c(C#N)c(C(=O)OCC)c1C,105% (inactive)
20,Clc1ccc2c(NCCCNCc3ccc4c(c3)OCO4)ccnc2c1,-11.9% (active)
